Laboratory results as given in PubChem BioAssay (Tox21).
Results filed as inconclusive are left out. Values without a mark were called inactive. Calls come from the whole dose curve.

Assay: qHTS assay to identify small molecule agonists of the AP-1 signaling pathway (AID 1159526)
Details: ME-180 (cervical carcinoma) AP-1-bla reporter, beta-lactamase FRET ratio, 5 h; series mostly up to 76.8 µM; activation: at the top concentration
% is set by controls: 0 for no effect and ±100 for the full control effect.

Row | Compound | activation
1 | CCCC[P+](C)(CCCC)CCCC | -0.129%
2 | CC[N+](CC)(CC)CCOC(=O)C(C1CCCC1)C1CCCC1 | 0.976% [at 35.3 µM]
3 | O=C1C(c2[nH]c3ccc(S(=O)(=O)O)cc3c2O)=Nc2ccc(S(=O)(=O)O)cc21 | -1.19%
4 | O=C(O)c1cccc(C(F)(F)F)c1 | -4.31%
5 | COc1ccc(-c2coc3cc(O)ccc3c2=O)cc1 | -0.167%
6 | CC(C)(C)CC(C)(C)c1ccc(Nc2ccc(C(C)(C)CC(C)(C)C)cc2)cc1 | 15.6% [at 6.97 µM]
7 | O=C(Oc1ccccc1)Oc1ccccc1 | 10.9%
8 | Cc1ccc(-c2ccccc2)cc1 | -3.63%
9 | CCCCNS(=O)(=O)c1ccc(C)cc1 | 1.81%
10 | Clc1sc(Cl)c(Cl)c1Cl | -0.36%
11 | Cc1ccc(O)c(O)c1 | -1.46%
12 | CCCc1ccc(OCC(=O)N2CCN(C(=O)COc3ccc(CCC)cc3OC)CC2)c(OC)c1 | 4.54% [at 35.3 µM]
13 | COc1cc(S(=O)(=O)O)c(C)cc1N=Nc1c(O)ccc2cc(S(=O)(=O)O)ccc12 | -1.42%
14 | O=C(O)CCN(C1(C(=O)NO)CCCC1)S(=O)(=O)c1ccc(Oc2ccc(F)cc2)cc1 | 2.68%
15 | O=[N+]([O-])c1cccc(C(F)(F)F)c1 | -2.6%
16 | COc1cc(/C=C/c2ccccc2)oc(=O)c1 | 0.451%
17 | CN(C)Cc1cc(C(C)(C)C)c(O)c(C(C)(C)C)c1 | 2.59%
18 | O=c1[nH]c(=O)n([C@H]2C[C@H](O)[C@@H](CO)O2)cc1F | -0.0454% [at 35.3 µM]
19 | Nc1ccc(Oc2ccc(Cl)cc2)cc1 | 1.65%
20 | CCCCCCCC/C=C\CCCCCCCCN | 8.07% [at 35.3 µM]
21 | CN(C)CCN1CCN(c2cccc(Cl)c2)C1=O | -0.0951% [at 35.3 µM]
